Consider seven molecules from PubChem BioAssay (Tox21).

SMILES strings stand for the structures. “And” between values parts separate entries of the source, which are not always exact repeats. Identical values can stand only once. Records with an inconclusive call do not appear. Where a structure was tested more than once in an assay, its records may differ in their call. The source made the active and inactive calls. Unless noted, the call rests on the fitted dose curve; in most records, active means well fitted curve in the direction sought with a large enough effect in the repeat runs; inconclusive means weak or mixed curves; inactive means no such curve, though single readings can be large; an effect the other way counts as inactive or inconclusive.

A short description of experiment [1]: Human pregnane X receptor (PXR) small molecule agonists, qHTS cell viability counter screen (AID 1346977). Further: on the % scale 0 is the no-effect control and ±100 the full control effect; nearly all actives have a fitted effect of over 50% in size. The gist of the method:
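Measures live-cell protease fluorescence (CellTiter-Fluor) in PXR-Luc HepG2 cells treated 24hr with compounds at 37C. Cells had 5hr to attach before pin transfer of DMSO solutions.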
(qHTS replaces the single test concentration by a dilution series.)

The nature of experiment [2]: Caspase-3/7 induction in HepG2 cells by small molecules, qHTS assay (AID 1346978). Further: on the % scale 0 is the no-effect control and ±100 the full control effect; nearly all actives have a fitted effect of over 15% in size. The gist of the method:
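Wild-type HepG2 cells, 2,000/well, settled 5 hr at 37 C and 5% CO2, then compound-treated for 17 hr; caspase-3/7 activity read by luminescent Caspase-Glo 3/7 after 30 min at room temperature.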

Experiment [3] in a line: Caspase-3/7 induction in CHO-K1 cells by small molecules, qHTS cell viability counter screen (AID 1346979). Further: nearly all actives have a fitted effect of over 35% in size. Further: potency means the concentration at half of the fitted maximal effect. The gist of the method: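 In the same wells as the caspase read, viability of compound-treated wild-type CHO-K1 cells was assessed using CellTiter-Fluor, added after 16hr at 37C and measured by fluorescence following 1hr further incubation.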
Experiment [4] in a line: Caspase-3/7 induction in CHO-K1 cells by small molecules, qHTS assay (AID 1346980). Further: on the % scale 0 is the no-effect control and ±100 the full control effect; nearly all actives have a fitted effect of over 15% in size. The gist of the method:
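Wild-type CHO-K1 cells exposed to compounds for 17hr at 37 C, 5% CO2. Caspase-3/7 activity then measured by Caspase-Glo 3/7 luminescence after 30min at room temperature.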

A short description of experiment [5]: Caspase-3/7 induction in HepG2 cells by small molecules, qHTS cell viability counter screen (AID 1346981). Further: series mostly up to about 92 µM; on the % scale 0 is the no-effect control and ±100 the full control effect; nearly all actives have a fitted effect of over 30% in size. The gist of the method: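 Cell viability is measured as a cytotoxicity counter screen alongside the Caspase-Glo 3/7 readout in identical wells. Wild-type HepG2 cells are treated with test compounds for 16 hr at 37 C before CellTiter-Fluor addition and a 1-hr incubation.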

Experiment [6] deals with Nuclear receptor subfamily 1 group I member 2 (Homo sapiens) (UniProt O75469). The experiment can be described thus: Human pregnane X receptor (PXR) small molecule agonists, qHTS assay (AID 1346982). Further: nearly all actives have a fitted effect of over 35% in size. Further: potency means the concentration at half of the fitted maximal effect. The gist of the method:
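Cells: HepG2 stably carrying PXR-Luc. Medium held 5% charcoal-stripped FBS. Compounds in DMSO added after 5 hr plating, incubated 24 hr, then luminescence quantified with ONE-Glo.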

For experiment [7], the target named is Acetylcholinesterase (Homo sapiens) (UniProt P22303). Put plainly: Acetylcholinesterase (AChE) small molecule antagonists: colormetric cell-based qHTS assay (AID 1347395; calls by dose curve; further: on the % scale 0 is the no-effect control and ±100 the full control effect; nearly all actives have a fitted effect of over 30% in size). The gist of the method:
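Endogenous AChE of human neuroblastoma SH-SY5Y cells was measured with an Ellman-type DTNB/acetylthiocholine mix. Compound pretreatment lasted 30 min at 37 C; substrate reaction ran 90 min at 37 C.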

The target is the same in experiment [8]. The experiment can be described thus: Acetylcholinesterase (AChE) small molecule antagonists: enzyme-based qHTS assay (AID 1347397; calls by dose curve; further: on the % scale 0 is the no-effect control and ±100 the full control effect; nearly all actives have a fitted effect of over 55% in size). Particulars: Potency: AChE enzyme activity inhibition. The gist of the method:
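Colorimetric DTNB read-out of thiocholine released from acetylthiocholine by recombinant human AChE (50 mU/mL as dispensed). Compounds were preincubated 30 min at RT before substrate/DTNB addition, with a 10 min RT reaction.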

For experiment [9] the target is unchanged. The experiment can be described thus: Acetylcholinesterase (AChE) small molecule antagonists: fluorescence cell-based qHTS assay (AID 1347398; calls by dose curve; further: on the % scale 0 is the no-effect control and ±100 the full control effect; nearly all actives have a fitted effect of over 50% in size). Particulars: Potency: AChE activity. The gist of the method:
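SH-SY5Y, 2,000 cells/well, attached overnight; cmpd 30 min 37 C; acetylthiocholine/Thiolite Green cocktail 40 min RT; fluorescence Ex/Em 490/520 nm.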

Experiment [10] shares this target. The experiment can be described thus: Acetylcholinesterase (AChE) small molecule antagonists: enzyme-based qHTS assay with human liver microsomes (AID 1347399; calls by dose curve; further: on the % scale 0 is the no-effect control and ±100 the full control effect; nearly all actives have a fitted effect of over 60% in size). Conditions: Potency: qHTS inhibition. The gist of the method: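 Recombinant human AChE (50 mU/mL in the enzyme mix) and human liver microsomes (0.25 mg/mL final) were preincubated with compound and NADPH (0.25 mg/mL final) for 30 min at 37 C. Acetylthiocholine/DTNB was then added; thiocholine was read colorimetrically after 10 min at room temperature.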

Experiment [11] addresses Cytochrome P450 2D6 (Homo sapiens) (UniProt P10635). Put plainly: Cytochrome P450 Family 2 Subfamily D Member 6 (CYP2D6) small molecule antagonists: luciferase reporter qHTS assay (AID 1671196). Further: series mostly up to about 120 µM; on the % scale 0 is the no-effect control and ±100 the full control effect; nearly all actives have a fitted effect of over 50% in size. The gist of the method: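 Enzyme and proluciferin substrate were first combined with test chemical for 10 min at room temperature. Adding NADPH regeneration solution started a 1 h reaction, stopped with luciferin detection reagent and read by luminescence 20 min later.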
For orientation: Reporter assays use an easily measured gene product as a stand-in for the process of interest.

For experiment [12], the target named is Cytochrome P450 2C19 (Homo sapiens) (UniProt P33261). Put plainly: Cytochrome P450 Family 2 Subfamily C Member 19 (CYP2C19) small molecule antagonists: luciferase reporter qHTS assay (AID 1671197). Further: nearly all actives have a fitted effect of over 65% in size. Further: potency means the concentration at half of the fitted maximal effect. On activity change, negative = inhibition: series mostly up to about 120 µM; on the % scale 0 is the no-effect control and ±100 the full control effect. The gist of the method: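 CYP2C19 P450-Glo, 1536-well qHTS. Cpd + enzyme/proluciferin substrate 10 min RT; + NADPH regen, 37C 1 h; stop with luciferin detection reagent, 20 min RT, luminescence (RLU). Pos ctrl ketoconazole.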
Chain of Cytochrome P450 2C19 (Homo sapiens) (P33261 whole entry, looked up): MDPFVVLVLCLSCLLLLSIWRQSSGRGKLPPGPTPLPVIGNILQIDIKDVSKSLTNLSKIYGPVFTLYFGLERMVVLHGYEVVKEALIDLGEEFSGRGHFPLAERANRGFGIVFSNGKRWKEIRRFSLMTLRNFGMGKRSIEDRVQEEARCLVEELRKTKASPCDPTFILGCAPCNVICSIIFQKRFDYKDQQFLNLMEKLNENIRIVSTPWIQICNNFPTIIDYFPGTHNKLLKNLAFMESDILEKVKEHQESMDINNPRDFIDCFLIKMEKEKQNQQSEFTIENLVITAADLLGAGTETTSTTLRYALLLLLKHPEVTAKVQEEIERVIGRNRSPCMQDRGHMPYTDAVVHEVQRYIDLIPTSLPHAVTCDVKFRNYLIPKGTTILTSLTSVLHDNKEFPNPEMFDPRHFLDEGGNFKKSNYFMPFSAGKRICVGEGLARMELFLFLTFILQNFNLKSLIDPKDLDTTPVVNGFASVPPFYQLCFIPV

The target of experiment [13] is Cytochrome P450 2C9 (Homo sapiens) (UniProt P11712). Put plainly: Cytochrome P450 Family 2 Subfamily C Member 9 (CYP2C9) small molecule antagonists: luciferase reporter qHTS assay (AID 1671198). Further: nearly all actives have a fitted effect of over 50% in size. Further: potency means the concentration at half of the fitted maximal effect. On activity change, negative = inhibition: series mostly up to about 120 µM; on the % scale 0 is the no-effect control and ±100 the full control effect. The gist of the method: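 P450-Glo proluciferin substrate with CYP2C9 enzyme; 10 min RT preincubation, then NADPH regeneration 1 h at 37C; luciferin detection reagent 20 min RT, luminescence in relative luminescence units.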
Chain of Cytochrome P450 2C9 (Homo sapiens) (P11712 whole entry, looked up): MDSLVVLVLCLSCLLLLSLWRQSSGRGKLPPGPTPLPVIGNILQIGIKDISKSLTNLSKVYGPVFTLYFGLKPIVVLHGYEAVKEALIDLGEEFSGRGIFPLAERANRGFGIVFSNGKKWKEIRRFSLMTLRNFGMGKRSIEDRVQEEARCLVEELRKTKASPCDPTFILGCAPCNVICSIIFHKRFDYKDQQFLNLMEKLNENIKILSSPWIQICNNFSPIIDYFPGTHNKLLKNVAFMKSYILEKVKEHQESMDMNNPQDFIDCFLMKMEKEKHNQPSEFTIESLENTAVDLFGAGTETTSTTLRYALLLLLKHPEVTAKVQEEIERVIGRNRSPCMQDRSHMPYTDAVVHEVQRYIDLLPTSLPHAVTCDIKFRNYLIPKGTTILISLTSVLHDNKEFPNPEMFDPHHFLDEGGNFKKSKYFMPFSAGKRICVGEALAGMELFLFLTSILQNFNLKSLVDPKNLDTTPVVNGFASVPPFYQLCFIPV

The target of experiment [14] is Voltage-gated inwardly rectifying potassium channel KCNH2 (Homo sapiens) (UniProt Q12809). Put plainly: Human Ether-a-go-go-Related Gene (hERG) channel small molecule antagonists: fluorescence cell-based qHTS assay (AID 1671200). The gist of the method: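 Quantitative HTS in hERG-U2OS cells: thallium entry through the channel reports activity, read as continuous 480/540 nm fluorescence over 2 min after stimulus addition.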
Chain of Voltage-gated inwardly rectifying potassium channel KCNH2 (Homo sapiens) (Q12809 whole entry, looked up): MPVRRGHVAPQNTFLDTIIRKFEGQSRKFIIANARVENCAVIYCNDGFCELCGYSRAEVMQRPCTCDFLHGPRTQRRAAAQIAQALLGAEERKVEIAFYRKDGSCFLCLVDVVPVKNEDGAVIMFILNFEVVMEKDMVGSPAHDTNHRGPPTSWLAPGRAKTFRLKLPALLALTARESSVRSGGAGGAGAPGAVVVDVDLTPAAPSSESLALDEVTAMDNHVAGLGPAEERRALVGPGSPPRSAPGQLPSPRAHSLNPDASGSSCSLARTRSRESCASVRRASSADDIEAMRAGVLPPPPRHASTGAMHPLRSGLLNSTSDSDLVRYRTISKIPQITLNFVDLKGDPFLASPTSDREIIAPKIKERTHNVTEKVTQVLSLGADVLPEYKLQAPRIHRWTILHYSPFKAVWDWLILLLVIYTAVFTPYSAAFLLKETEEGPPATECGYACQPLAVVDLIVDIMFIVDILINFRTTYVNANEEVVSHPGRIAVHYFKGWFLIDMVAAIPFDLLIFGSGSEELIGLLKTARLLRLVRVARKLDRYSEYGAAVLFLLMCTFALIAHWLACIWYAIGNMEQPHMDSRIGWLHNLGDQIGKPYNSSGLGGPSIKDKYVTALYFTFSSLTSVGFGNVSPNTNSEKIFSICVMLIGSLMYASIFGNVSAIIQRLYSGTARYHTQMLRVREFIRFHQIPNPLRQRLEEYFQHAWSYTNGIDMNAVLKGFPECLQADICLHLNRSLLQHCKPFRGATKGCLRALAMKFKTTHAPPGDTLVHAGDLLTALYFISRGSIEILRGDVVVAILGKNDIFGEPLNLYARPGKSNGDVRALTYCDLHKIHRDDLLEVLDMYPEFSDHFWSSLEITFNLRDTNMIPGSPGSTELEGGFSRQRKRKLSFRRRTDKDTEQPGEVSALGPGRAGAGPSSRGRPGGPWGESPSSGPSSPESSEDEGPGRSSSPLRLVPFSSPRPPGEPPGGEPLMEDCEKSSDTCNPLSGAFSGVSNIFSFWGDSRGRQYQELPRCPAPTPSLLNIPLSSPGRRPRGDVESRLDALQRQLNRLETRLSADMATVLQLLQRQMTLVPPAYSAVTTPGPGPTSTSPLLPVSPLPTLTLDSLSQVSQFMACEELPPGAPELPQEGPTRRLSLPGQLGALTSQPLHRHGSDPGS
In general terms: The hERG channel carries a current that helps repolarise heart muscle cells.

For experiment [15], the target named is Cytochrome P450 3A4 (Homo sapiens) (UniProt P08684). The experiment can be described thus: Cytochrome P450 Family 3 Subfamily A Member 4 (CYP3A4) small molecule antagonists: luciferase reporter qHTS assay (AID 1671201). Further: nearly all actives have a fitted effect of over 50% in size. Further: potency means the concentration at half of the fitted maximal effect. On activity change, negative = inhibition: series mostly up to about 120 µM; on the % scale 0 is the no-effect control and ±100 the full control effect. The gist of the method:
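Inhibition of CYP3A4 is measured as loss of light: the enzyme converts a proluciferin substrate to luciferin, detected luminescently. Reaction ran 1 h at room temperature with NADPH regeneration after a 10 min compound preincubation.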

Experiment [16] addresses Cytochrome P450 1A2 (Homo sapiens) (UniProt P05177). The experiment can be described thus: Cytochrome P450 Family 1 Subfamily A Member 2 (CYP1A2) small molecule antagonists: luciferase reporter qHTS assay (AID 1671199). The gist of the method: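 Compounds were incubated with CYP1A2 and a luminogenic proluciferin substrate for 10 min at room temperature before the reaction was started with NADPH regeneration solution. After 1 h, detection reagent was added and light output, proportional to CYP activity, was recorded.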

Chain of Cytochrome P450 3A4 (Homo sapiens) (P08684 whole entry, looked up): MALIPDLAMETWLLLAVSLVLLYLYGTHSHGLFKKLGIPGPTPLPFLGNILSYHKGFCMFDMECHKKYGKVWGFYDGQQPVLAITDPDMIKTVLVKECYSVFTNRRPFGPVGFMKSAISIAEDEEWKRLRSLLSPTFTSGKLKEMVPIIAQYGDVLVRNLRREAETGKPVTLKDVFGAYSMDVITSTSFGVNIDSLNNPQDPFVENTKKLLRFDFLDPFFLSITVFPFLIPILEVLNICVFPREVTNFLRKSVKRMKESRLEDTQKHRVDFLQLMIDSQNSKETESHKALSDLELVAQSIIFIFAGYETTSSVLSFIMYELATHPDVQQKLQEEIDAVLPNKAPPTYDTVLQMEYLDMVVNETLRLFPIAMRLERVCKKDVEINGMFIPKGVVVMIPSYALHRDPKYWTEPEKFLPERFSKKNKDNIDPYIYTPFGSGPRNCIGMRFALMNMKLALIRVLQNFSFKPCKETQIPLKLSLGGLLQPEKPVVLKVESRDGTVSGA
Chain of Nuclear receptor subfamily 1 group I member 2 (Homo sapiens) (O75469 whole entry, looked up): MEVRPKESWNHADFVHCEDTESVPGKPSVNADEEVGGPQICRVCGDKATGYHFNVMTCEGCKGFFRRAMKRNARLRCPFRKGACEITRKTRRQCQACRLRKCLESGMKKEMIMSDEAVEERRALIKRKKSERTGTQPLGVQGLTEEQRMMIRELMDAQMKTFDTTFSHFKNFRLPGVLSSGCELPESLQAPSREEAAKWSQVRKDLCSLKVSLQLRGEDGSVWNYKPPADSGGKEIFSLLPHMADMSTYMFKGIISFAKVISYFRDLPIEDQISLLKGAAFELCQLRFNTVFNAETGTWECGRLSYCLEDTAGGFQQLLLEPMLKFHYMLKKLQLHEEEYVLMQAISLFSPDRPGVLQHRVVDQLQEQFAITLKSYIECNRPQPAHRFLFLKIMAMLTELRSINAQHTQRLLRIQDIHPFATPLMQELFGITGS
Chain of Cytochrome P450 1A2 (Homo sapiens) (P05177 whole entry, looked up): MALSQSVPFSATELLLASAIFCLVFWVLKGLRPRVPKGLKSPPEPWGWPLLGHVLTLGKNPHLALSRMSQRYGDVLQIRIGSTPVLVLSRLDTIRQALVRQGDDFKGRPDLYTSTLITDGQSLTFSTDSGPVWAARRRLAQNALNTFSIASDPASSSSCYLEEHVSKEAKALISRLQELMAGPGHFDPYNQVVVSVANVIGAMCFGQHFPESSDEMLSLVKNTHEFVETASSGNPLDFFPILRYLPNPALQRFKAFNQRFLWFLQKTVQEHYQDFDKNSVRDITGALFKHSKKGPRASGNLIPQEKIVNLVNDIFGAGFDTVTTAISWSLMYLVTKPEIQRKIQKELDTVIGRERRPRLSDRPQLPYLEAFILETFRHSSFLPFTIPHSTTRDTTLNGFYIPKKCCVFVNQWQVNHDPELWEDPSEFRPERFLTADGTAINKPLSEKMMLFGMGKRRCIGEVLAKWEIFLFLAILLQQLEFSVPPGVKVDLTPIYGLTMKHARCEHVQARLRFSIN
Chain of Acetylcholinesterase (Homo sapiens) (P22303 whole entry, looked up): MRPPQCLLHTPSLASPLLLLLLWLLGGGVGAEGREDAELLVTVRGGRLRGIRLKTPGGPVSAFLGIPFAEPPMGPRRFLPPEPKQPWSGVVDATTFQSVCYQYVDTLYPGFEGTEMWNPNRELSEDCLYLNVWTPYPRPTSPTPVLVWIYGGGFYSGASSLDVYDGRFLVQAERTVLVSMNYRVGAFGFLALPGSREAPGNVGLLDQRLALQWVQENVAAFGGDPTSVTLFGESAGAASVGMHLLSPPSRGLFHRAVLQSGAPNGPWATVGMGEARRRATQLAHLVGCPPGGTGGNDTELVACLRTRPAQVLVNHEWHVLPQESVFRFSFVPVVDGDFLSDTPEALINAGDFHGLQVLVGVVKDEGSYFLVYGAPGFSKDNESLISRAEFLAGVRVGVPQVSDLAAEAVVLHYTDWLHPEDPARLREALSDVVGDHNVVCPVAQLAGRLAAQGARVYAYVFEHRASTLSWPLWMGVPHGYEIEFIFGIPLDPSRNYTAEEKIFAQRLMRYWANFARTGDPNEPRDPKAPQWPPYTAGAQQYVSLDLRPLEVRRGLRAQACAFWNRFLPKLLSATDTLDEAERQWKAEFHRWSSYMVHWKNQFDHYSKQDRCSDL
Chain of Cytochrome P450 2D6 (Homo sapiens) (P10635 whole entry, looked up): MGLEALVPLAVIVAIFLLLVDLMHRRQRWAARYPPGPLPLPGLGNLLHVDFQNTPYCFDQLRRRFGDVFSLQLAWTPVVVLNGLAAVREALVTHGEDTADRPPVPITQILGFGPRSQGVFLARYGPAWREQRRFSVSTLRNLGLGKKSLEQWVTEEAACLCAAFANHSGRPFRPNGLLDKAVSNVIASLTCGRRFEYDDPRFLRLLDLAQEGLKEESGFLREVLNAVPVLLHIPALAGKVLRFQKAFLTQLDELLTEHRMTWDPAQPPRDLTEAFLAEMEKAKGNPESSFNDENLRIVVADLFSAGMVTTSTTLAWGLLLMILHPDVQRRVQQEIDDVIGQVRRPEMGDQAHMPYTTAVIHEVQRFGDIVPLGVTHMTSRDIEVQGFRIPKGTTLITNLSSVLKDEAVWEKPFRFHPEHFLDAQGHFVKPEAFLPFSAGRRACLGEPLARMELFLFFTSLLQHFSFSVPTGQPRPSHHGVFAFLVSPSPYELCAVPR

In the case of `COP(=O)(NC(C)=O)SC` (configuration not stated), the Potency result in experiment [1], in [2], in experiment [4], in experiment [5], in experiment [6] and in experiment [7] was “inactive” throughout. For the same molecule, the Potency entry in experiment [8], in experiment [9], in experiment [10], in experiment [11], in experiment [13] and in experiment [14] was “inactive” each time. In experiment [15], the Potency result is “inactive”. The Potency is 48.6 µM (active) and inactive in experiment [3]; 71.1 µM (active) and inactive in experiment [12].

As to `CC(C)(O)C(=O)Nc1ccc([N+](=O)[O-])c(C(F)(F)F)c1`, the Potency entry in experiment [2], in experiment [4], in experiment [5], in [7], in experiment [8] and in [9] was “inactive” throughout. For the same molecule, the Potency entry in experiment [10] and in [14] was “inactive” throughout. Besides, the Potency is 44.2 µM (active) and 39.8 µM (active) in experiment [3]; 27.9 µM (active) and 25.1 µM (active) in [6]; 18.2 µM (active) and 26 µM (active) in experiment [12]; 25.7 µM (active) and 29.2 µM (active) in experiment [13]; 7.25 µM (active) and 6.53 µM (active) in [16]; 40.8 µM (active) in experiment [15].

Consider `CC1=C(C(=O)Nc2ccccc2)SCCO1`, for which the Potency entry in [1], in experiment [2], in [4], in [5], in experiment [7] and in experiment [8] was “inactive” each time. Further, the Potency entry in experiment [9], in [10], in experiment [14] and in [15] was “inactive” each time. In addition, the Potency in experiment [6] is 34.9 µM (active) and 30.6 µM (active); in experiment [12], 36.2 µM (active) and 22.4 µM (active); in [13], 11.2 µM (active); in experiment [16], 12.8 µM (active) and 12.6 µM (active).

As for `[Cl-].[Cl-].[Cl-].[Fe+3]`, the Potency entry in experiment [1], in experiment [2], in experiment [3], in experiment [4], in experiment [5] and in [14] was “inactive” throughout.

For the molecule `C=CC(Cl)CCl` (configuration not stated), the Potency result in [1], in experiment [2], in [3], in experiment [4], in experiment [5] and in [6] was “inactive” each time. The Potency result in experiment [7], in experiment [8], in experiment [9], in experiment [10], in [11] and in [14] was “inactive” each time. In addition, the Potency in experiment [12] is 40.7 µM (active) and inactive.

On to `CSc1nc(NC(C)C)nc(NC(C)C)n1`, for which the Potency entry in [1], in experiment [2], in [3], in experiment [4], in [5] and in experiment [7] was “inactive” throughout. The Potency entry in experiment [8], in experiment [9], in experiment [10], in experiment [11], in experiment [14] and in experiment [15] was “inactive” throughout. For the same molecule, the Potency is 30.5 µM (active) and 21.7 µM (active) in experiment [6]; 39.8 µM (active) and 71 µM (active) in experiment [12]; 17.8 µM (active) in [16].

In the case of `CC(C)CON=O`, the Potency result in experiment [1], in experiment [2], in [3], in [4], in experiment [5] and in [6] was “inactive” each time. Besides, the Potency result in experiment [7], in experiment [8], in [9], in [10], in experiment [12] and in [13] was “inactive” in each case. Moreover, the Potency entry in experiment [14] and in experiment [15] was “inactive” in each case. Further, the activity change, negative = inhibition in experiment [11] is 2.15% [at 23.6 µM] (inactive).
